Source: PubChem BioAssay
Calls of active or inactive are those of the source. Unless noted, no rule for the calls is given here.

Key:
[1] = anti-His antibody binders, primary screen, artefact control for SMM control protein annotation, biochemical, small-molecule microarray, 635 nm fluorescence (AID 1128); settings: anti-His Alexa647 antibody binding, higher = more signal;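 also: score merges feature fluorescence with signal-to-noise for each printed compound spot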
[2] = system: Human papillomavirus type 1a E7 protein (residues 1-88); test: HPV1a E7 small-molecule binders, primary screen, biochemical, small-molecule microarray, residues 1-88, 635 nm (AID 1129); settings: small-molecule microarray binding, fluorescence 635 nm; higher = more signal
[3] = target: Focal adhesion kinase 1 (Homo sapiens) (UniProt Q05397); test: small-molecule microarray binders of FAK, primary screen, biochemical, 635/667 nm fluorescence, BSA, DTT (AID 1130); settings: PTK2 binding, 635 nm fluorescence, higher = more signal;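 also: composite of spot emission at 667 nm and signal to noise over triplicate slides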
Chain of Focal adhesion kinase 1 (Homo sapiens) (Q05397 whole entry, looked up): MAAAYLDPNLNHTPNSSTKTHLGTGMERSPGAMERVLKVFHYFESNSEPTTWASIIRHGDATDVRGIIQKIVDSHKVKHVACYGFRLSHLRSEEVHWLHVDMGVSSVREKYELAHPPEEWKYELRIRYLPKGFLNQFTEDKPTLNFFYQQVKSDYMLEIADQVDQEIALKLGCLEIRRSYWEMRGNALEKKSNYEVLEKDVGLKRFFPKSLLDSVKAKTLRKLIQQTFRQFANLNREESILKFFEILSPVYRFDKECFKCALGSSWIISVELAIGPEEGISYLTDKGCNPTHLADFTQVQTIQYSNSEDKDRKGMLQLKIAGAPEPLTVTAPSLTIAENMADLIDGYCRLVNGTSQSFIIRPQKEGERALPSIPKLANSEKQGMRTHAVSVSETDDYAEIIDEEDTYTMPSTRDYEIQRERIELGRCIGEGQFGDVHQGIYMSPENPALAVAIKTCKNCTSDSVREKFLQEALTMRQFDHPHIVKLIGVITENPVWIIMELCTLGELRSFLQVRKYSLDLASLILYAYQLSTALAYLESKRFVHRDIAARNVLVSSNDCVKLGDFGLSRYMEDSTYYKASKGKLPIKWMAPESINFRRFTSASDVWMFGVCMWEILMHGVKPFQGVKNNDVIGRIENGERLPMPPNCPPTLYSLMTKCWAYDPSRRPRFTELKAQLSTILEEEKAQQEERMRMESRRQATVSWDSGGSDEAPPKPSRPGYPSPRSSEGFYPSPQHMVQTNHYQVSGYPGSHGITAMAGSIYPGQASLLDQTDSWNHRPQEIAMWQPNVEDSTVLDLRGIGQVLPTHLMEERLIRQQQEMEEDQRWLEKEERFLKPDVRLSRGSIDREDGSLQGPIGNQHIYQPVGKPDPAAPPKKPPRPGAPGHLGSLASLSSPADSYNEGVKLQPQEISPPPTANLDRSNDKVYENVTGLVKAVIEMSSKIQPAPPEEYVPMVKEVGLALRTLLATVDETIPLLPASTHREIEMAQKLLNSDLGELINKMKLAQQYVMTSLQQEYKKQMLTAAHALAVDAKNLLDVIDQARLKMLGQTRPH

[4] = system: Fibrinogen (Alexa647-labelled); test: fibrinogen binders on compound microarrays, profiling panel, artefact control for SMM control-protein annotation, biochemical, small-molecule microarray, 635/667 nm fluorescence (AID 1131); settings: fibrinogen-A647 binding fluorescence, higher = more signal;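 also: z-score merges 667 nm fluorescence with per-spot signal-to-noise over triplicate slides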
[5] = target: Follistatin (Homo sapiens) (UniProt P19883); test: follistatin binders on small-molecule microarrays, primary screen, biochemical, small-molecule microarray, 635/667 nm fluorescence (AID 1132); settings: FST binding, 635 nm fluorescence, higher = more signal
Chain of Follistatin (Homo sapiens) (P19883 whole entry, looked up): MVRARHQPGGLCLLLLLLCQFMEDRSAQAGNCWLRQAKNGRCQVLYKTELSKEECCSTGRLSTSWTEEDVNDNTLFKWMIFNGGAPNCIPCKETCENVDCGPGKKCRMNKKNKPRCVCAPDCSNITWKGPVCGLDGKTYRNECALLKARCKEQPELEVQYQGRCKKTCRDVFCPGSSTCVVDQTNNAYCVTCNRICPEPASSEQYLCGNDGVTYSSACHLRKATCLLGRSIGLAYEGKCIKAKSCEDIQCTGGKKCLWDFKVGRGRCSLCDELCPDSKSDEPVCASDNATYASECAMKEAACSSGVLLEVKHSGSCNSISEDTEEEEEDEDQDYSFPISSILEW

[6] = target: Fibroblast growth factor 2 (Homo sapiens) (UniProt P09038); test: FGF2 binders on small-molecule microarrays, primary screen, biochemical, small-molecule microarray, 635/667 nm fluorescence (AID 1133); settings: small-molecule microarray binding, FGF2, fluorescence 635/667; higher = more signal
Chain of Fibroblast growth factor 2 (Homo sapiens) (P09038 whole entry, looked up): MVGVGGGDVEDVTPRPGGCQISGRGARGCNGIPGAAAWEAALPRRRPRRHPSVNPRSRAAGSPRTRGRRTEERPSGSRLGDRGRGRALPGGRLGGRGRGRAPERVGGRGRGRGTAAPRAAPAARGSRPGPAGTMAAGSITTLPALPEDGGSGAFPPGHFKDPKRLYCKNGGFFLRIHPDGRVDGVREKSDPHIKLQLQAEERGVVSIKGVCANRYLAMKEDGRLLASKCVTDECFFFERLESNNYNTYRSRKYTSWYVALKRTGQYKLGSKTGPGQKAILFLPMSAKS

[7] = mitochondrial membrane potential change in A549 cells, profiling panel, cell-based, JC-1 fluorescence, basal, 24 h, 100 nL (AID 1138); settings: higher = more signal;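 also: A549 lung adenocarcinoma cells under basal conditions with no added stimulus; test concentration not given here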
[8] = system: Lefty1; test: Lefty1 binders on small-molecule microarrays, primary screen, biochemical, small-molecule microarray, 635/667 nm fluorescence (AID 1139); settings: small-molecule microarray binding, fluorescence 635/667; higher = more signal
[9] = system: wheat germ agglutinin (Triticum aestivum), Alexa647-labelled; test: wheat germ agglutinin binders on compound microarrays, profiling panel, artefact control for SMM control-protein annotation, biochemical, small-molecule microarray, 635/667 nm fluorescence (AID 1140); settings: WGA-A647 binding, 635 nm fluorescence, higher = more signal;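 also: score merges 667 nm feature emission with signal to noise over triplicate slides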
[10] = target: Luciferin 4-monooxygenase (Photinus pyralis) (UniProt P08659); test: firefly luciferase enzyme inhibitors, primary screen, biochemical, luminescence, purified enzyme, 2006 set (AID 1141); settings: SteadyGlo luminescence, 30 min, higher = more signal, called active from +8 up or from −8 down;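 also: cell-free assay with purified firefly luciferase at 100 ng per well in PBS; test concentration not given here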
Chain of Luciferin 4-monooxygenase (Photinus pyralis) (P08659 whole entry, looked up): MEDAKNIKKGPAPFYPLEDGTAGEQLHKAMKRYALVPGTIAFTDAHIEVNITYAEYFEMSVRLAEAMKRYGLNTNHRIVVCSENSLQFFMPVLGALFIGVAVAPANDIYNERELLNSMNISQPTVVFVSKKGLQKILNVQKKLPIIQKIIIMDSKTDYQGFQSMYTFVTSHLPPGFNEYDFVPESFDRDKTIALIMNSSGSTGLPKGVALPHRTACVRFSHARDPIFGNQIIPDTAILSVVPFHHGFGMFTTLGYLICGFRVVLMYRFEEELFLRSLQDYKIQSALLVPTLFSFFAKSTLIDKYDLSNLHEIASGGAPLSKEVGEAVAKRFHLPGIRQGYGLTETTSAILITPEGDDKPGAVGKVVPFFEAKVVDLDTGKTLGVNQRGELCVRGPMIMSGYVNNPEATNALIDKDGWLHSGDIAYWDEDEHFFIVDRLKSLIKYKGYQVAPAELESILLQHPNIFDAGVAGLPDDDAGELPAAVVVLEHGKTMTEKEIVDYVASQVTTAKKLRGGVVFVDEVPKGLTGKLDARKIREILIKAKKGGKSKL

[11] = system: Wnt5a (protein binding on small-molecule microarray); test: Wnt5a binders on small-molecule microarray, primary screen, biophysical, 635/667 nm fluorescence (AID 1142); settings: 635 nm fluorescence, higher = more signal;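 also: fluorescence read at 667 nm with signal to noise per printed feature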
[12] = cell viability in Huh7 cells, primary screen, cytotoxicity control for HCV replication inhibitor project, CellTiter-Glo luminescence, basal, 48 h (AID 1143); settings: Huh7 HCV replicon, higher = more signal, called active from +8 up or from −8 down;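 also: Huh7 hepatoma cells carrying a hepatitis C replication reporter with no stimulus; test concentration not given here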
[13] = P. aeruginosa biofilm formation inhibitors, primary screen, PAO1 strain, BacTiter-Glo luminescence, LB-PBS (AID 1144); settings: 12 h, higher = more signal
[14] = CREB reporter modulators without forskolin, primary screen, cell-based, PC12, CRE-LacZ reporter, unstimulated (AID 1145); settings: no forskolin, luminescence, 4.5 h, higher = more signal, called active from +8 up or from −8 down
[15] = CREB reporter modulators under forskolin, primary screen, cell-based, PC12, CRE-LacZ reporter, forskolin-stimulated (AID 1146); settings: luminescence, 4.5 h, higher = more signal, called active from +8 up or from −8 down;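 also: PC12 cells with 6xCRE LacZ reporter stimulated by forskolin 10 µM; beta-galactosidase reporter signal reflecting CREB driven transcription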
[16] = target: Streptavidin (Streptomyces avidinii) (UniProt P22629); test: streptavidin binders on small-molecule microarray, primary screen, artefact control for SMM compound annotation, biophysical, 635/667 nm fluorescence (AID 1147); settings: streptavidin binding, higher = more signal;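 also: signal reflects streptavidin binding to arrayed compounds as a control protein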
Chain of Streptavidin (Streptomyces avidinii) (P22629 whole entry, looked up): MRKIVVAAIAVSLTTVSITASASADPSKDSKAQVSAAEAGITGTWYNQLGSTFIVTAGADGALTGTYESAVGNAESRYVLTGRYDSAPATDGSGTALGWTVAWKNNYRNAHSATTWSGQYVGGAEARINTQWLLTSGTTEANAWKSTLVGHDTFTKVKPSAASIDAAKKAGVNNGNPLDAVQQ

[17] = small-molecule binders of probe aInhba, primary screen, biochemical, small-molecule microarray, 635/667 nm fluorescence (AID 1148); settings: higher = more signal;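 also: score merges 667nm spot fluorescence with signal-to-noise for antibody binding to printed compounds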
[18] = target: Torsin-1A (Homo sapiens) (UniProt O14656); test: torsin A binders from cell lysate, primary screen, small-molecule microarray, wild-type, 635/667 nm (AID 1149); settings: COS7 hTOR1A-WT lysate, 635 nm fluorescence, higher = more signal
Chain of Torsin-1A (Homo sapiens) (O14656 whole entry, looked up): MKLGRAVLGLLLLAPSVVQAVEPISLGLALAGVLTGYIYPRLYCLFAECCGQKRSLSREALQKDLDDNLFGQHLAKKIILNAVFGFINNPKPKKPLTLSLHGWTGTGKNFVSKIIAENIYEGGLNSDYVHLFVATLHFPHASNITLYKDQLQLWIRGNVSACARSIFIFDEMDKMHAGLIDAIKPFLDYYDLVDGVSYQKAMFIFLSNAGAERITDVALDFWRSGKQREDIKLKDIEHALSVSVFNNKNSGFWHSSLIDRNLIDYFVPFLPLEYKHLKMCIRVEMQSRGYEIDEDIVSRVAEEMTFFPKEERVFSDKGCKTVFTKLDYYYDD

[19] = target: Torsin-1A (Homo sapiens) (UniProt O14656); test: small-molecule binders of mutant TOR1A in lysate, primary screen, cell lysate, small-molecule microarray, COS7 lysate, 635/667 nm fluorescence (AID 1150); settings: COS7 hTOR1A mutant lysate, 635 nm fluorescence, higher = more signal;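 also: score pools 667 nm emission and signal to noise measuring lysate protein binding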
[20] = system: Sonic hedgehog protein (Shh); test: small-molecule binders of Shh protein, primary screen, biochemical, small-molecule microarray, 635/667 nm fluorescence (AID 1151); settings: small-molecule microarray binding, 635 nm fluorescence; higher = more signal;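 also: Shh protein binding to compounds spotted on small-molecule microarray slides; score combines spot fluorescence intensity with signal-to-noise across triplicate slides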

SMILES | composite z-score [1] | composite z-score [2] | composite z-score [3] | composite z-score [4] | composite z-score [5] | composite z-score [6] | z-score [7] | composite z-score [8] | composite z-score [9] | z-score [10] | composite z-score [11] | z-score [12] | z-score [13] | z-score [14] | z-score [15] | composite z-score [16] | composite z-score [17] | composite z-score [18] | composite z-score [19] | composite z-score [20]
C=CC[C@@]1(C(=O)N(C)C)N=C(c2ccc(OCCCO)cc2)O[C@@H]1c1ccccc1CN=[N+]=[N-] | 2.69 | 1.22 | 0.188 | 0.985 | 1.36 | 1.83 | 3.32 | 0.561 | 1.12 | -0.84 (inactive) | 0.615 | -2.89 (inactive) | 1.1 (inactive) | 0.754 (inactive) | -0.357 (inactive) | 1.35 | 0.143 | 0.886 | 1.17 | 0.38
COc1ccc([Si](C)(C)[C@@H]2[C@@H](CC(=O)N(CCO)Cc3ccccc3)O[C@]3(C(=O)N(Cc4ccc(N5C(=O)c6cccc7cccc5c67)cc4)c4ccccc43)[C@H]2C)cc1 | 2.39 | 0.65 | 0.369 | 0.674 | 0.552 | 0.943 | -0.216 | 0.449 | 0.934 | -0.389 (inactive) | 0.0547 | -4.28 (inactive) | -0.298 (inactive) | 0.12 (inactive) | -0.204 (inactive) | 0.22 | -0.0112 | 0.37 | 0.0705 | 1.8
COc1ccc(C(O)C2C=CC3C(=O)N(c4ccccc4)C(=O)C3N2Nc2ccc(C#N)cc2)cc1OCc1ccccc1 (stereo not given) | 1.86 | 1.21 | 1.3 | 0.506 | 0.636 | -0.529 | 0.399 | -0.56 | 1.15 | 0.188 (inactive) | 0.512 | 0.0667 (inactive) | -0.753 (inactive) | 1.39 (inactive) | 0.338 (inactive) | 1.65 | 0.274 | 0.056 | 1.12 | -0.189
COc1ccc([Si](C)(C)[C@H]2[C@H](CC(=O)N3Cc4ccccc4C[C@H]3CO)O[C@@]3(C(=O)N(C)c4c(Br)cc(C)cc43)[C@@H]2C)cc1 | 0.533 | 0.777 | 0.172 | 0.636 | 1.34 | 1.24 | -0.224 | 1.58 | 0.655 | -0.0165 (inactive) | 0.144 | -7.74 (inactive) | -0.324 (inactive) | 7.68 (inactive) | -1.29 (inactive) | 0.298 | -0.0087 | 0.573 | 0.435 | 2.11
CCCN1C(=O)[C@]2(CCC(=O)OC(C)(C)C)N=C(c3ccc(OCCCO)cc3)O[C@@H]2c2ccccc21 | 0.144 | 1.01 | 0.497 | 0.496 | 1.49 | 0.714 | 0.719 | 0.37 | 0.0961 | -1.55 (inactive) | 0.456 | -4.35 (inactive) | -0.543 (inactive) | 0.512 (inactive) | -1.44 (inactive) | -0.374 | 0.173 | 1.51 | 0.111 | 1.7
COCCCNC(=O)[C@@]1(CCC(=O)OC(C)(C)C)COC(c2ccc(OCCCO)cc2)=N1 | 0.839 | 1.27 | 0.403 | 1.04 | 0.636 | 0.502 | -0.274 | -0.322 | 0.386 | 0.75 (inactive) | 0.23 | -1.7 (inactive) | -0.126 (inactive) | 0.195 (inactive) | 0.706 (inactive) | 0.905 | 0.204 | 0.589 | 1.4 | -0.98
C=C(COC)/C(=C/C[C@H](OC(C)=O)c1ccccc1OCCO)c1cc(C(=O)OC)ccc1OC | 0.101 | 0.639 | 0.473 | 0.328 | 1.18 | 0.54 | 0.45 | 0.726 | -0.0912 | -0.419 (inactive) | 0.0266 | -3.38 (inactive) | 0.0472 (inactive) | 14.7 (active) | 0.659 (inactive) | -0.432 | -0.0589 | -0.035 | 0.727 | 1.2
COC(=O)C(CC#Cc1ccc2c(c1)[C@]1(C(=O)N2)[C@H](c2ccc(OCCO)cc2)N2[C@H](c3ccccc3)[C@H](c3ccccc3)OC(=O)[C@H]2[C@@H]1C(=O)N1CCCCCCC1)C(=O)OC | 2.65 | 1.17 | 2.67 | 0.68 | 1.45 | 0.724 | -1.39 | 1.24 | 1.46 | -0.596 (inactive) | 1.33 | -1.99 (inactive) | -1.14 (inactive) | 0.622 (inactive) | -0.159 (inactive) | 2.97 | 1.88 | 2.01 | 1.9 | 0.582
CCC(CC)C(O)C1C=CC2C(=O)N(c3ccccc3)C(=O)C2N1Nc1ccccc1F (stereo not given) | 1.62 | 1.16 | 0.869 | 0.94 | 0.337 | -0.557 | -0.231 | 0.128 | 0.416 | 0.211 (inactive) | 0.0501 | -1.14 (inactive) | -0.615 (inactive) | -0.62 (inactive) | 0.492 (inactive) | 0.292 | -0.0044 | 0.838 | 0.597 | -0.455
O=C1[C@H]2C=C(I)[C@H](C[C@@H]2c2ccccc2)[C@@]12CO2 | 0.214 | 0.0555 | -0.142 | -0.347 | 0.742 | 0.111 | 0.949 | 0.334 | -0.1 | -0.218 (inactive) | -0.303 | -0.496 (inactive) | 0.686 (inactive) | 0.849 (inactive) | 1.31 (inactive) | -0.144 | -0.0762 | -0.114 | -0.153 | 0.147
